HEK293 tox: kills HEK 293 cells. hit rate 6.6% among 94,000. Potency, µM (titrated, usually from 115 µM), most hits filed as inhibitors. HEK 293 viability, ATP luminescence (CellTiter-Glo), 48-72 h; also: nearly all actives have a fitted effect of over 60% in size
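HEK 293 cells seeded at 250 cells/well were exposed to compound for 48 or 72 hr at 37 degree Celsius. Viability taken as ATP content by CellTiter-Glo luminescence.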
3T3 cytotox: cytotoxic compounds in NIH 3T3 cells; Potency, µM (highest dose often 96.7 µM), hits mostly inhibitors; hit rate 4.3% among 94,000; NIH 3T3 viability, CellTiter-Glo ATP luminescence, 48-72 h; also: nearly all actives have a fitted effect of over 55% in size
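NIH 3T3 cells at 400 cells/well received 23 nL of compound by pintool and were incubated 48 or 72 h at 37 °C. Viability was read as ATP-coupled CellTiter-Glo luminescence.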
FLuc inh: Photinus pyralis luciferase inhibition; hit rate 2.5% among 76,000; purified P. pyralis luciferase, luminescence, biochemical; AID 1347043; P08659; Potency, µM (top dose mostly 115 µM), most hits filed as inhibitors; also: nearly all actives have a fitted effect of over 65% in size
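Biochemical qHTS: compound (6-point titration) added to 10uM D-luciferin plus 10uM ATP in Tris acetate pH 7.5 buffer with Mg, Tween-20 and BSA, then purified enzyme at 10nM; light output imaged.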
NPR1 antag: antagonists of human natriuretic peptide receptor Npr1 | Potency, µM (titrated, usually from 46.3 µM), hits mostly inhibitors | hit rate 1.6% among 76,000 | P16066 | HEK293 hNpr1 GloSensor cGMP, ANP-stimulated luminescence | AID 1347048; calls by dose curve; also: nearly all actives have a fitted effect of over 60% in size
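HEK293 cells stably expressing human Npr1 and cGMP GloSensor pGS-40F, loaded 2 h with 2% GloSensor reagent, given compound 30 min at room temperature. Luminescence read before and 20 min after 0.1 nM hNppA.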
Hits are given with their value; . = inactive; ? = inconclusive; / = no result shown. Only some compounds are listed: those with a hit (about 11% of all), similar ones and a draw of the others. Unless noted, calls follow the shape of the dose curve; as a rule, active = well fitted curve in the direction sought with a large enough effect; inconclusive = small, poorly fitted or top-dose-only effect, or another doubt; inactive = no such curve, though single readings can be large; an effect the other way counts as inactive or inconclusive.

SMILES	HEK293 tox	3T3 cytotox	FLuc inh	NPR1 antag
CC(C)(O)c1cc(CC2(NCC3CCCCC3)COC2)no1	.	.	.	.
CCC(=O)N1CCC(=O)N(CCC#N)C[C@H]2COc3ccccc3[C@H]21	?	.	/	/
CC(C)c1ccc(CC(=O)N2CCCc3ncc(C(=O)NCc4cccnc4)cc32)cc1	?	.	.	.
O=C(NC1CCN(c2cc(-c3ccccc3)[nH]n2)CC1)c1cccc(Cl)c1	28µM	?	.	.
Cc1nc(CN2C(=O)OC3(CCN(C(=O)c4ccnn4C)CC3)C2(C)c2ccccc2)cs1 (centres undefined)	.	31.6µM	.	.
c1ccc(CN[C@H]2CO[C@H]3[C@@H]2OC[C@@H]3n2cc(CC3CCCCC3)nn2)cc1	?	35µM	.	.
O=C1N(CCc2ccccc2)c2ccccc2C12CCN([S+](=O)([O-])c1cccc(C(F)(F)F)c1)C2 (centres undefined)	?	?	.	.
O=C(NC1CCC(O)CC1)c1ccc(-c2ncc3cnc(-c4cccc(F)c4)cn23)cc1 (centres undefined)	71µM	.	.	.
COc1cccc(-c2cc(C(=O)N3CCC(Cc4ccccc4)CC3)c3cnn(C)c3n2)c1	45µM	?	/	/
Cc1cc(F)ccc1OC1CN(Cc2cccnc2)C1	?	.	.	.
O=C1CC2(CCN(C(=O)C3CCN(C(=O)C4CCCC4)C3)CC2)Oc2ccccc2N1 (centres undefined)	.	.	/	/
O=C(NCc1cccs1)c1nc2cccnc2n(C2CC2)c1=O	.	.	/	/
O=C(CN1C(=O)NC(c2ccc(Cl)cc2)C2=C1COC2=O)NCc1ccccc1Cl (centres undefined)	35.5µM	?	.	.
Cc1ccccc1-n1cc(-c2ccnc(NC(C)Cc3ccncc3)n2)cn1 (centres undefined)	35µM	?	.	?
O=C(Nc1cccc(F)c1)[C@@H]1C[C@@H](c2ccc(F)cc2)N([S+](=O)([O-])c2ccccc2)C1	35.5µM	?	.	.
Cc1ccc(-c2nc(C(=O)NCc3ccco3)no2)cc1	.	.	15.8µM	.
Cc1nn(-c2ccccc2)c2c1C(C(C)C)N(C1CCCN(C(=O)C3CC3)C1)C2=O (centres undefined)	28µM	?	/	/
CCOc1ccccc1NC(=O)N1CCC([C@@H]2[C@H](OC)C(=O)N2C(C)C)CC1	.	.	.	.
O=C(NC1CC1)c1ccc2nnc(-c3cccc(C(F)(F)F)c3)n2c1	.	?	/	/
Cc1cccc(C(=O)Nc2cccc(C3OC(=O)N(Cc4ccccc4)C3C(=O)NCC(C)C)c2)c1 (centres undefined)	?	?	?	.
O=C(NC1CCCN(c2cc(-c3ccccc3)[nH]n2)C1)c1ccc2[nH]ccc2c1 (centres undefined)	?	?	32µM	.
O=C(c1ccccc1)N1CCC(C(=O)N2CCC(N3CCOCC3=O)CC2)CC1	.	.	/	/
Cc1ccccc1CNC(=O)c1ccc(CN2C(=O)NC3(CCOCC3)C2=O)cc1	.	.	.	.
CC(=O)Nc1ccc(CN2CCOC[C@H]2c2ncc(-c3ccc(Cl)cc3)[nH]2)cc1	?	?	.	.
O=C1c2cc(N3CCOCC3)nc(-c3cccc(F)c3)c2CN1CC1CC1	112µM	?	.	.
SMILES	HEK293 tox	3T3 cytotox	FLuc inh	NPR1 antag
Cn1ncc2c(C(=O)NCC3CCCCC3)cc(-c3cccc(C(F)(F)F)c3)nc21	.	.	/	/
Cc1ccc(S(=O)(=O)N(C)C2CCOc3ccccc32)cc1 (centres undefined)	100µM	?	.	.
CCN(CC)CCNC(=O)c1ccc2c(c1)n(Cc1cccc(F)c1)c(=O)c1ccnn12	32µM	32µM	.	.
COc1cccc(-c2ccc(CN3CCCC(NC(=O)c4ccccn4)C3)cc2)c1 (centres undefined)	25µM	?	/	/
COc1cccc([S+](=O)([O-])N2CCC(N3C(=O)c4c(c(C)nn4-c4ccccc4)C3C)CC2)c1 (centres undefined)	.	.	/	/
COc1ccc(-c2ccc3ncc(Nc4ccc(OC)c(OC)c4)n3n2)cn1	?	?	?	.
CN1C(=O)C2(CCN(C(=O)CCc3ccccc3)C2)c2ccccc21 (centres undefined)	?	.	.	.
O=C1CCC(CNC(=O)c2nc(-c3ccccc3)cc3[nH]ccc23)N1 (centres undefined)	.	?	.	.
CCOC(=O)C1CCCN(C(=O)c2cc(-c3ccc(F)cc3)c3nncn3n2)C1 (centres undefined)	.	?	/	/
CN(C)c1ccc(CN2CCOC[C@H]2c2ncc(-c3cccc(Cl)c3)[nH]2)cc1	112µM	?	.	.
O=C(C1CCN([S+](=O)([O-])c2ccccc2)CC1)N1CCC(N2CCCC2=O)CC1	.	.	/	/
Cn1ncc2c(C(=O)NCCc3ccc(Cl)cc3)cc(-c3ccccc3C(F)(F)F)nc21	40µM	32µM	/	/
CN(Cc1cccc(C(F)(F)F)c1)Cc1cccs1	.	.	/	/
CC(c1cccs1)N(C)Cc1cccc2ccccc12 (centres undefined)	112µM	?	?	.
CN1CC[C@H](c2nc3ccc(C(F)(F)F)cc3[nH]2)C1	112µM	?	?	.
CN1C[C@H](O)[C@]2(CCN(Cc3ccc(OC(F)(F)F)cc3)C2)S1(=O)=O	?	.	/	/
NCC(=O)N1CCC(n2nccc2NC(=O)c2ccc3c(c2)OCO3)CC1	.	.	.	.
Cc1ccc(-c2ccc3ncn(Cc4ccccn4)c(=O)c3n2)c(C)c1	.	25µM	.	.
O=C(NC1CC1)C1c2ccccc2C(=O)N(C2CCCCC2)C12CCCCC2 (centres undefined)	31.6µM	?	.	.
O=C(Cc1ccccc1)N1CCC(c2noc(COc3ccc(F)cc3)n2)CC1	44.7µM	?	/	/
Cc1cc(-c2cc3c(cn2)CN(Cc2ccc4[nH]ccc4c2)CCN3)ccn1	71µM	?	45µM	?
COc1ccc(CN2CC3(CCN(C(=O)CCc4ccccc4)CC3)C2=O)cc1	?	.	/	/
CC(=O)N1CCC(Cc2ccc(C(=O)N3CCCCC3CN3CCCCC3)cc2)CC1 (centres undefined)	.	.	/	/
Clc1ccc(CN2CCC[C@H]2c2nc(-c3ccc(N4CCOCC4)nc3)no2)cc1	63.1µM	?	?	?
COc1ccccc1NC(=O)N1CCOc2ccc(CN3CCc4ccccc4C3)cc2C1	?	?	.	.
Cc1nc(CN2C(=O)OC3(CCN(C(=O)c4scnc4C)CC3)C2(C)c2ccccc2)cs1 (centres undefined)	.	28.2µM	.	.
COc1ccc(-c2cc(C(=O)N(C)C)c3cnn(C)c3n2)cc1	.	.	/	/
CCN(CC)C(=O)CCc1c(C)nn(-c2ccc(F)cc2)c1Oc1ccccc1C	?	39.8µM	.	.
CC(C)(CC(=O)O)CC(=O)N1C[C@@H]2C[C@H](C1)c1ccc(-c3cc4ccccc4s3)c(=O)n1C2	.	.	22.4µM	.
